ChEMBL document CHEMBL1201862, “PubChem BioAssay data set” (2004)
Out of some 400,000 compounds screened, about 2,100 (0.53%) were called active. Not shown: some 14% with an inconclusive outcome. No rule for the calls is given here. Only a selection was taken, and actives are over-represented in it overall.

Each molecule was assayed against Ataxin-2 (Homo sapiens) (UniProt Q99700) (assay: qHTS for Inhibitors of ATXN expression.).
Format: functional

Ataxin-2 (Homo sapiens), sequence (Q99700 whole entry): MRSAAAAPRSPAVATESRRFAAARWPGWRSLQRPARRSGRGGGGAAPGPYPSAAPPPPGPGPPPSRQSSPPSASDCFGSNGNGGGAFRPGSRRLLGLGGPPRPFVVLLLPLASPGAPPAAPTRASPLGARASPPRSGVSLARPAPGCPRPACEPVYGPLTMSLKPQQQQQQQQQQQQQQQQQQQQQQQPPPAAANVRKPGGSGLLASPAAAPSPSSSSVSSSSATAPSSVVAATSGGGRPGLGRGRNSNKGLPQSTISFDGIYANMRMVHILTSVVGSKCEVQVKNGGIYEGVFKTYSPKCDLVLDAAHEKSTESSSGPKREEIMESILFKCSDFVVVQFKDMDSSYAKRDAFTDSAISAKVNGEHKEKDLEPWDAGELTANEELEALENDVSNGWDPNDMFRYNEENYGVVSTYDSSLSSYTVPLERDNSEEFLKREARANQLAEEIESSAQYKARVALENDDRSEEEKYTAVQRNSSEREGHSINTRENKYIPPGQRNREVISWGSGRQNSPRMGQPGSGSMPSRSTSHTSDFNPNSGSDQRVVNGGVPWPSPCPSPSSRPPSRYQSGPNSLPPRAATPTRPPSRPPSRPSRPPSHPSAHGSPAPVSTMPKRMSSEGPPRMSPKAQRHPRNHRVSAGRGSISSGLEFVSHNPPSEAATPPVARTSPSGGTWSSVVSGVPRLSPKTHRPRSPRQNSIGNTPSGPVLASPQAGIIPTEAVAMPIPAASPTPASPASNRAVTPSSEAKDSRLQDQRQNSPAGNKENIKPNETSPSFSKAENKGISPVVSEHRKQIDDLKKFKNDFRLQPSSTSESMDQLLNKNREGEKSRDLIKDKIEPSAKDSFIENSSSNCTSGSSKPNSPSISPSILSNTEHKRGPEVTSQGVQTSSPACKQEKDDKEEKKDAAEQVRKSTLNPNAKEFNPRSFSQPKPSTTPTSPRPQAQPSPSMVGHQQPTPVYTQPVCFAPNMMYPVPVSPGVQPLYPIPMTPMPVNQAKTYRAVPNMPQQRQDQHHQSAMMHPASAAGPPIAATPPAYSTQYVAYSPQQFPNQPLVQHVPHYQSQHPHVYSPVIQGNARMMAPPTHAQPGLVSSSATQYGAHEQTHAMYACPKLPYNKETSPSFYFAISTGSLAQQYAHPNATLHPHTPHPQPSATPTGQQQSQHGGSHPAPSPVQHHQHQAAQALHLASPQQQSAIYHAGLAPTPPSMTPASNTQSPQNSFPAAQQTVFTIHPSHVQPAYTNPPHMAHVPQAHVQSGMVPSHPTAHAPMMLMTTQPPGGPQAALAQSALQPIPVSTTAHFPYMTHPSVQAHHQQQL

| SMILES | Potency |
| --- | --- |
| O=S(=O)(c1ccc(F)cc1)N1CCc2ccccc2C1 | inactive |
| O=C(O)CSCC(=O)NCc1c(Cl)cccc1Oc1ccccc1 | inactive |
| CCCC(=O)NCCc1nc2cc([N+](=O)[O-])ccc2n1C | inactive |
| COc1cc(CN2CCC3(CCC(CNC(=O)c4ccccc4)O3)CC2)cc(OC)c1 (centres undefined) | 11.2 µM (active) |
| O=[N+]([O-])c1c(NCCCO)cc(SCc2ccco2)c2nonc12 | 31.6 µM (active) |
| CCc1ccc(S(=O)(=O)Nc2ccc(-c3nc4cccnc4s3)cc2)s1 | inactive |
| Cc1ccc(C(=O)c2coc3c2C(=O)C(=O)c2ccccc2-3)cc1 | 39.8 µM (active) |
| COc1cc(/C=C2/C(=N)N3N=C(CC(=O)N4CCOCC4)SC3=NC2=O)ccc1OCc1ccccc1 | inactive |
| NCCNc1ccc(C(=O)N2c3ccccc3Sc3ccccc32)cc1[N+](=O)[O-] | 14.1 µM (active) |
| Cc1cccn2c(=O)c3cc(C(=O)NCc4cccnc4)c(=N)n(CC4CCCO4)c3nc12 (centres undefined) | inactive |
| CC(C)C(=O)NC(Nc1cc(C(F)(F)F)ccc1Cl)C(Cl)(Cl)Cl (centres undefined) | inactive |
| O=C(O)c1cc2cccc(S(=O)(=O)N3CCCCC3)c2cc1O | inactive |
| COc1ccccc1NC(=S)NC(=O)CCc1ccccc1 | inactive |
| COc1ccc2[nH]cc(/C=C/C(=O)c3ccccc3)c2c1 | inactive |
| CCC/C=C/c1ccc(CN2C(C(C)C)C(=O)N(Cc3cn(CCC4OCCCO4)nn3)CCS2(=O)=O)cc1 (centres undefined) | 22.4 µM (active) |
| Cc1c(CCOC(=O)C2C3CC4CC(C3)CC2C4)sc[n+]1CC(=O)c1ccc(Br)cc1 (centres undefined) | 20 µM (active) |
| CCOC(=O)N1C(=O)[C@@](c2ccc(Cl)cc2)(C(C)C)N1C(=O)OCC | 31.6 µM (active) |
| CCOc1ccc(CCNC(=O)C2CC(=O)N(Cc3ccc(OC)cc3)C2)cc1OCC (centres undefined) | inactive |
| CN1CCN(C(=O)c2ccc(C(F)(F)F)cc2)CC1 | inactive |
| CCC(C)c1ccc(S(=O)(=O)N2CCN(C(C)CC(=O)O)CC2)cc1 (centres undefined) | inactive |

| SMILES | Potency |
| --- | --- |
| CC(C)(C)c1ccc(C2=CC(c3ccccc3)n3ncnc3N2)cc1 (centres undefined) | inactive |
| COc1cc(C(=O)Nc2ccn(C)n2)ccc1OC(F)F | inactive |
| Oc1c(Cl)cc(Cl)cc1/C=N/c1nc(-c2ccc(Cl)cc2)cs1 | inactive |
| CN1C(=O)c2ccccc2N(C)C1c1ccccc1Cl (centres undefined) | inactive |
| CCC1CCCCN1c1nc2c(C=O)c(C)nn2c2ccccc12 (centres undefined) | inactive |
| Cn1cc(/C=C2\SC(=S)N(NC(=O)c3ccccc3)C2=O)c2ccccc21 | inactive |
| O=C(N/N=C/C(Br)=C/c1ccccc1)c1ccncc1 | 31.6 µM (active) |
| COCCCNC(=O)c1ccc2c3c(onc13)-c1ccccc1C2=O | 29.9 µM (active) |
| O=C(O)c1ccc2c(c1)ncn2C1CCCC1 | inactive |
| CCCC[n+]1c2ccccc2cc2ccccc21 | inactive |
| Cc1oc2c(c1C(=O)c1ccccc1)C(=O)C(=O)c1ccccc1-2 | 3.98 µM (active) |
| N=C(NOC(=O)COc1ccc(Br)cc1Cl)c1ccncc1 | inactive |
| Cc1ccc(C2=CC(c3ccc(C)cc3)n3ncnc3N2)cc1 (centres undefined) | inactive |
| CCN(CCCNC(=O)c1cc2cc3ccc(OC)cc3nc2s1)c1cccc(C)c1 | 39.8 µM (active) |
| Clc1ccc(C2=CC(c3ccco3)n3ncnc3N2)cc1 (centres undefined) | inactive |
| CC(C)(C)C(=O)Oc1ccc2cc(-c3ccc4ccccc4n3)c(=O)oc2c1 | inactive |
| Nc1nc(CCl)nc(Nc2ccccc2)n1 | 28.2 µM (active) |
| COc1ccccc1-c1cc(SC)c(C#N)c(=O)o1 | 35.5 µM (active) |
| CCCCCOc1ccc(Br)cc1CSC(=N)N | 35.5 µM (active) |
| CCc1ccc(N(C(=O)c2ccco2)C(C(=O)NC2CCCC2)c2ccncc2)cc1 (centres undefined) | inactive |

| SMILES | Potency |
| --- | --- |
| O=C(c1cccs1)N1CCN(C(=O)c2cccs2)C1=S | 39.8 µM (active) |
| CC1CN(C(=O)c2cc3c(=O)n4ccccc4nc3n2C)CC(C)O1 (centres undefined) | inactive |
| O=C(OCn1ncc(Cl)c(Cl)c1=O)c1cccc(C(F)(F)F)c1 | 39.8 µM (active) |
| Cc1ccc(C(=O)O)cc1-c1ccc(/C=C2\SC(=O)N(CC(=O)Nc3ccccc3)C2=O)o1 | inactive |
| CC(C)N(C(=O)[C@H]1CC(CC(=O)NCc2cccc(C(F)(F)F)c2)C(=O)N2CCc3c([nH]c4ccccc34)[C@]12C)C(C)C (some centres undefined) | 39.8 µM (active) |
| COc1ccc(-c2cc3ccc(O)c(CN4CCCCC4C)c3oc2=O)cc1OC (centres undefined) | inactive |
| O=[N+]([O-])c1ccc(-c2cn3nc(-c4ccccc4)c(-c4ccccc4)nc3n2)cc1 | inactive |
| CCCCCCn1c(SCCOC)nc2c1c(=O)[nH]c(=O)n2C | inactive |
| CCc1nc2ccc(C(=O)N3CCN(c4cc(C)ccc4C)CC3)cc2nc1CC | inactive |
| O=[N+]([O-])c1cc(S(=O)(=O)N2CCCCCC2)ccc1F | 35.5 µM (active) |
| O=c1oc2cc(O)ccc2cc1-c1ccc(F)cc1 | inactive |
| COc1ccc(-c2nc(NC(=O)c3ccc(OCC(=O)Nc4ccc(F)cc4)c(OC)c3)sc2C)cc1 | 11.2 µM (active) |
| Nc1cccc2c1C(=O)N(C(=O)c1cccc(S(=O)(=O)N3CCCCCC3)c1)C2=O | inactive |
| COc1cc([C@@H]2c3cc4c(cc3[C@@H](O)[C@H]3COC(=O)[C@H]23)OCO4)cc(OC)c1O[Si](C)(C)C(C)(C)C | 39.8 µM (active) |
| COc1ccc2[nH]c(C(=O)N(Cc3ccccn3)Cc3ccccn3)cc2c1 | inactive |
| COC(=O)c1ccc(NC(=O)c2c(NCc3ccc(OC)c(OC)c3)sc3c2CCCC3)cc1 | 17.8 µM (active) |
| O=C(NN=C(S)Nc1ccccc1)c1ccc(O)cc1 | inactive |
| O=c1c2cc(N3CCOCC3)ccc2[nH]c(=S)n1CCc1ccccc1 | inactive |
| Cc1cc(C)c(C(=O)CSc2nc(C)cc(C)c2C(N)=O)c(C)c1 | inactive |
